Assay outcomes deposited in PubChem by several laboratories.
NR0B1 inh – inhibitors of human orphan nuclear receptor DAX1 (NR0B1); P51843; HEK293 Gal4-DAX1 luciferase reporter, luminescence; inhibition, % at 6.75 µM; 0.99% of 340,000 active;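 active = inhibition above the mean over all tested compounds plus 3 SD, cut at about 4.2% in these data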;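 also: inhibition shows as a rise in luminescence from relieved DAX1 repression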
HSF-1 act – increases HSF-1 driven luciferase reporter signal | NIH3T3-HGL HSF-1 luciferase reporter, MG132, 8 h; 100% = twice DMSO control signal | activation, % at 9 µM | 1.7% of 300,000 active | AID 504408;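 active = mean replicate activation of at least 50% with a set share of replicates each reaching 50%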
HSP90 refold inh – blocks HSP90-mediated luciferase refolding in reticulocyte lysate; Rabbit reticulocyte lysate, luciferase refolding luminescence, 3 h; inhibition, % at 5.6 µM; AID 1789; 0.91% of 290,000 active;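 active = inhibition above the screen-wide mean plus 3 SD, computed separately per campaign, cut at about 16% in these data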;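 also: inhibitors lower the luminescence because luciferase stays unfolded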
FXN GAA850 act – activators of GAA850 frataxin (FXN) promoter; 0.56% of 360,000 active; activation, % at 6 µM; HEK293 lucGAA850 FXN promoter luciferase reporter, 24 h; percent of 10 µM SAHA response; AID 540364;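 active = activation above the average of all compounds screened plus 3 SD, cutoff fixed separately per campaign, cut at about 7.5% in these data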
HSF1 inh – HSF1 inhibition; activity change, negative = inhibition, % at 7.5 µM (by protocol); AID 2098; 0.77% of 300,000 active; NIH3T3-HGL HSE-luciferase, MG132-induced, luminescence 8 h; hits give low values;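 active = more than half of replicate wells show activity change below -50%, luminescence cut by over half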;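 also: luciferase reports HSF-1 transcriptional activity via heat shock element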
AHR act – activates the human aryl hydrocarbon receptor | P35869 | 2.5% of 320,000 active | AHR-responsive luciferase reporter cells, luminescence | activation, % at 5 µM; in the data active = activation above about 47%
Hits are given with their value; . = inactive; ? = inconclusive; / = not tested or not shown. This is a sample that favours compounds with a hit; in the whole collection about 5.9% have one here.

SMILES	NR0B1 inh	HSF-1 act	HSP90 refold inh	FXN GAA850 act	HSF1 inh	AHR act
CCOc1ccc(OCCC(=O)N(CCC(C)C)c2c(N)n(Cc3ccccc3)c(=O)[nH]c2=O)cc1	.	.	/	.	.	.
Cc1noc(/C=C/c2ccccn2)c1[N+](=O)[O-]	.	?	.	.	.	.
CC(C(=O)c1c[nH]c(C(N)=O)c1)c1ncc(C(F)(F)F)cc1Cl (stereo unspecified)	.	.	.	.	.	.
COC(=O)C1C(c2ccc(OC)cc2)Nc2nnc(C(F)(F)F)n2C1(C)O (stereo unspecified)	.	.	.	.	.	.
COc1ccc(N(CC(=O)Nc2ccc3c(c2)OCCO3)S(=O)(=O)c2c(C)nn(C)c2C)cc1	.	.	.	.	.	.
CS(=O)(=O)c1ccc2nc(NC(=O)CCNC(=O)c3ccc([N+](=O)[O-])cc3)sc2c1	.	/	/	.	/	/
CCOc1ccccc1NC(=O)COC(=O)C1CC(=O)N(c2c(C)cccc2C)C1 (stereo unspecified)	.	.	.	.	.	.
CCCc1cc(=O)[nH]c(SCCc2ccccc2)n1	.	.	.	.	.	.
O=C(NC(=S)N1CCN(c2ccc([N+](=O)[O-])cc2Cl)CC1)c1ccco1	.	55	.	.	.	.
COc1ccc(-n2nc3cc(C)c(N)c(Br)c3n2)cc1	.	.	.	.	.	48.8
O=C(Nc1nc(-c2cccs2)c(-c2cccs2)s1)C1(c2ccccc2)CC1	.	.	.	.	.	.
Cc1sc(NC(=O)c2ccco2)c(CN2CCN(Cc3ccccc3)CC2)c1C	.	.	.	.	.	.
CCc1ccc(N/C(N)=N/c2nc(CSc3ncccn3)cc(=O)[nH]2)cc1	.	.	.	.	.	50
COc1ccc([N+](=O)[O-])cc1NC(=O)CSc1nccc(C)n1	.	.	.	.	.	68.7
CCNC(=O)C1(C)CCCN1C(=O)c1ccc(-c2ccccc2)cc1 (stereo unspecified)	/	/	/	.	/	/
COC(=O)c1sc(NC(=O)COc2ccccc2C)nc1C	.	56.8	.	.	.	.
COc1ccc(C(=O)CSC2=C(C#N)C3(CCCCC3)C(C#N)=C(N)N2)cc1	.	.	.	.	.	52
O=C(CSc1ccccc1)N1CCc2ccccc21	.	58.8	.	.	.	.
COc1ccc(CN2C(=O)C(CC(=O)NC(c3ccccc3)c3ccccc3)CC(C(=O)N(C)C)=C2C)cc1 (stereo unspecified)	.	/	/	.	/	/
O=C(c1ccc(F)cc1)C1CCN(Cc2ccc(F)cc2)CC1	.	.	.	.	.	.
N[C@@H](Cc1ccc(O)cc1)c1nnc([C@H](CCC(=O)O)NC(=O)C2CCNCC2)o1	.	.	.	.	.	.
Cc1cc(C)nc(Sc2ccc([N+](=O)[O-])cc2[N+](=O)[O-])n1	.	66	.	.	.	.
CN(C)S(=O)(=O)Oc1cc(Cl)ccc1C(=O)Nc1ccc(F)cc1F	.	.	.	.	.	74.0
O=C1[C@H]2[C@@H](c3ccc(F)cc3)N3C(=O)N(c4ccc(Br)cc4)C(=O)[C@@]3(Cc3ccc(Cl)cc3)[C@H]2C(=O)N1C1CCCCC1	.	.	.	9.5	.	.
COc1ccccc1-c1nc2c3ccccc3nc(=S)n2[nH]1	.	.	.	.	.	67.6
SMILES	NR0B1 inh	HSF-1 act	HSP90 refold inh	FXN GAA850 act	HSF1 inh	AHR act
CC(C)Cn1c(N)c(C(=O)COC(=O)c2ccc([N+](=O)[O-])o2)c(=O)n(C)c1=O	.	67	.	.	.	.
N#Cc1cccn1-c1nccc(-c2cccs2)n1	.	.	.	.	.	65.1
Oc1ccc(/C=N/N(c2ccccc2)c2ccccc2)cc1O	.	83	.	.	.	.
COCCN(C(=O)CSc1nnc(-c2cccc(Cl)c2)n1N)c1c(N)n(CC(C)C)c(=O)[nH]c1=O	.	/	/	.	/	/
O=C(Nc1cc(F)cc(F)c1)c1ccc(NCCc2ccccc2)c([N+](=O)[O-])c1	.	.	.	.	.	57
O=C(NCC(=O)N(CC1CCCO1)C(C(=O)NC1CCCCC1)c1ccccc1)c1cccs1 (stereo unspecified)	.	.	.	.	.	.
Cc1cc(C)n(Cc2ccc(C(=O)Nc3cccc(Br)c3)o2)n1	.	.	.	.	.	74
Cc1ccc2nc(SCc3ccc([N+](=O)[O-])cc3)nc(C)c2c1	.	/	.	.	/	.
O=C(CSc1ccc(Br)cc1)N1CCN(C(=O)c2ccco2)CC1	.	.	.	.	.	.
CCOc1ccc(CN(C)C(=O)c2ccc3c(c2)NC(=O)C(C)S3)cc1OC (stereo unspecified)	.	/	/	.	/	.
Cc1nc(S/C(=C/c2ccc(-c3ccc(Cl)cc3)o2)C(=O)O)n[nH]1	.	.	.	.	.	57.2
Cc1cccc(NC(=O)c2ccccc2NC(=O)c2ccco2)c1	.	.	.	.	.	.
Oc1c(/C=N/c2ccccn2)sc2ccccc12	4.7	.	.	.	.	.
CCN(CC)S(=O)(=O)c1ccc2nc(NC(=O)c3cccs3)sc2c1	.	.	.	.	.	72
Cc1ccc(S(=O)(=O)c2nc(S(=O)(=O)c3ccc(C)cc3)c(N3CCN(CCO)CC3)s2)cc1	.	56.8	.	.	.	.
COc1ccc(/C=N/NC(=O)c2nnn(-c3nonc3N)c2C)cc1OC	.	/	/	.	/	/
CCCN(Cc1cc2cc(OC)ccc2[nH]c1=O)C(=O)c1ccncc1	.	.	.	.	.	.
COc1cc(-c2nc3c4ccccc4nc(=S)n3[nH]2)cc(OC)c1OC	.	.	.	.	.	71.3
CCN(CC)c1ccc(C=C2C(=O)OC(C)(C(C)(C)C)OC2=O)cc1 (stereo unspecified)	4.9	.	/	.	.	.
CC(=O)Cc1cc(O)c2ccccc2c1OC(=O)c1ccc(Br)cc1	.	?	.	.	.	69
Cc1nn(C(=O)c2cc3sccc3[nH]2)c(C)c1C	.	.	.	.	.	71
Cc1ccc(S(=O)(=O)N(C)c2ccc(C)c([N+](=O)[O-])c2)cc1	.	70	.	.	.	.
O=C(Nc1ccc(F)cc1)c1ccc2c(=O)n3c(nc2c1)CCCCC3	.	.	.	.	.	.
O=C(NCCN1CCOCC1)c1cc(-c2ccccc2Cl)on1	.	.	.	.	.	.
Cc1sc2nc(SCC(=O)N3CCCC3)[nH]c(=O)c2c1C	.	.	.	.	.	59
CCOC(=O)CS(=O)(=O)c1ccccc1	.	.	.	.	.	.
CCCS(=O)(=O)c1nc(S(=O)(=O)c2ccc(C)cc2)c(N2CCc3ccccc3C2)s1	.	54.4	.	.	.	.
CCOC(=O)c1c(NC(=O)COC(=O)c2ncc(Cl)c(Cl)c2Cl)sc(C(=O)N(C)C)c1C	.	.	/	.	.	.
